Results on 41 molecules are retold here after PubChem BioAssay (EPA / NIEHS).

Inconclusive results are not listed. Active and inactive are the calls of the source. How the source made its calls, unless noted: active means hit-call score of the fitted dose curve at least 0.9, where 1 is the maximum; inactive means score below 0.9.

Experiment [1] in a line: BSK_BT_Bcell_Proliferation: Viability Assessment in the BioMAP Diversity Plus: BT Assay for B cell Proliferation (AID 2284227). The conditions noted are these: primary human B cells with PBMC. The gist of the method:
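Read-out is absorbance at 560 nm from sulforhodamine B staining of total protein, reflecting relative cell numbers in a human B cell and PBMC co-culture after 72 h of chemical exposure. Values were referenced to DMSO.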

Read-out in experiment [2]: Interleukin 6 (IL6), IL6 (gene 3569)
In words: BSK_BT_xIL6: BioMAP Diversity Plus: BT Assay for Interleukin 6 (IL6) Biomarker Activity (AID 2284228). The conditions noted are these: primary human B cells with PBMC. The gist of the method: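 Human B cell/PBMC co-culture; secreted IL-6 quantified by Luminex xMAP 24 h after chemical dosing, fitted relative to DMSO. Parallel PBMC viability by Alamar Blue after 1 h pretreatment, 20 ng/mL SEB and TSST-1, 90 h incubation.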

Read-out in experiment [3]: Interleukin 17A (IL17A), IL17A (gene 3605)
In words: BSK_BT_xIL17A: BioMAP Diversity Plus: BT Assay for Interleukin 17A (IL17A) Biomarker Activity (AID 2284229). The conditions noted are these: primary human B cells with PBMC. Summed up:
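Co-culture of human B cells and PBMC, dosed for 24 h in 96-well format. Secreted IL-17A measured with Luminex xMAP; gain-direction fitting against DMSO as baseline.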

Read-out in experiment [4]: Vascular cell adhesion molecule 1 (VCAM1), VCAM1 (gene 7412)
In words: BSK_MyoF_VCAM1: BioMAP Diversity Plus: MyoF Assay for Vascular cell adhesion molecule 1 (VCAM1) Biomarker Activity (AID 2284231). The conditions noted are these: primary human lung fibroblasts. The gist of the method: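 Primary human lung fibroblasts (BioMAP MyoF system) dosed with chemical, VCAM-1 measured by ELISA 24 hours later. Fitted in the positive direction against DMSO; parallel SRB staining assessed cytotoxicity.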

Experiment [5] in a line: CCTE_Mundy_HCI_Cortical_Synap_Neur_Matur_NeuriteCount: CCTE's Synaptogenesis and Neurite Maturation Assay in rat cortical cells for Neurite Count, Mundy Lab (AID 2284222).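 Further: exposure from day 7 to day 12 in vitro with readout at day 12.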 The gist of the method: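 Primary rat cortical cells were plated, treated with AraC at DIV 5, then exposed to chemicals from DIV 7 through DIV 12. After fixation and immunostaining for MAP2 and synaptophysin, imaging quantified neurites, with DMSO as the negative control.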

Experiment [6] is described as follows: CCTE_Mundy_HCI_Cortical_Synap_Neur_Matur_CellBodySpotCount: CCTE's Synaptogenesis and Neurite Maturation Assay in rat cortical cells for Cell Body Spot Count, Mundy Lab (AID 2284223). The gist of the method:
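Primary rat cortical cultures, AraC added at DIV 5; dosed DIV 7 through DIV 12 […]. Fixed, stained for MAP2 and synaptophysin with Hoechst; cell body-associated synaptophysin puncta per neuron counted by high-content imaging, loss vs DMSO.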

Experiment [7] in a line: CCTE_Mundy_HCI_hNP1_Pro_ResponderAvgInten: CCTE's Proliferation Assay in human neuroprogenitor cells, Mundy Lab (AID 2284224; active means hit-call score of the fitted dose curve at least 0.9, where 1 is the maximum). The gist of the method: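 Proliferation was scored as BrdU labelling intensity in human neural progenitors derived from WA09 embryonic cells, measured 26.25 hours after chemical dosing. Activity was fitted relative to DMSO.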
Experiment [8] in a line: CCTE_Mundy_HCI_hN2_NOG_NeuriteLength: CCTE's Neurite Outgrowth Assay in human hN2 cells for Neurite Length, Mundy Lab (AID 2284220; active means hit-call score of the fitted dose curve at least 0.9, where 1 is the maximum). Summed up:
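Plate hNP1-derived neurons, then add chemical 2 h later as a 1/10 dilution. Stain with anti-βIII-tubulin then Alexa Fluor-488 secondary, and image automatically to measure neurite length.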

Experiment [9] is described as follows: CCTE_Mundy_HCI_hN2_NOG_NeuronCount: CCTE's Neurite Outgrowth Assay in human hN2 cells for Neuron Count, Mundy Lab (AID 2284221; active means hit-call score of the fitted dose curve at least 0.9, where 1 is the maximum). Summed up: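 Read-out is the number of betaIII-tubulin-positive neurons imaged by automated high-content analysis, with DMSO as negative control.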
Experiment [10] is described as follows: UKN4_HCS_LUHMES_cell_viability: Viability Assessment in the University of Konstanz (UKN) Leist Lab Neurite Outgrowth Assay in human LUHMES cells (UKN4) (AID 2284232). The gist of the method:
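LUHMES precursors differentiated 2 days, replated at 30000 cells/well without cAMP/GDNF, then compound-treated 24 h. Viability from Hoechst H-33342 and calcein-AM live staining (30 min) by high-content fluorescence imaging; bidirectional fit versus DMSO.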

A word on the AC50: it is the concentration giving half of the maximal activity seen.

For the molecule `c1ccc(Oc2ccccc2)cc1`, the outcome in [1], in experiment [2], in experiment [3] and in [4] was inactive.

In the case of `COc1cc(Cl)c(OC)cc1N`, the result in experiment [1], in experiment [2], in experiment [3] and in [4] was inactive.

As to `CC(C)(C)CC(C)(C)c1ccc(OCCOCC[N+](C)(C)Cc2ccccc2)cc1`, the AC50 is 5 µM (active) in experiment [1], 8.48 µM (active) in experiment [3] and 8.24 µM (active) in experiment [4]. Also, in experiment [2], the result was inactive.

In the case of `CN(C)CCOC(C)(c1ccccc1)c1ccccn1` (stereo unspecified), the molecule was called inactive in experiment [5], in experiment [6] and in [7].

For `Oc1c(Cl)cc(Cl)c(Cl)c1Cc1c(O)c(Cl)cc(Cl)c1Cl`, the AC50 in [8] is 1.38 µM (active); in experiment [9], 1.4 µM (active); in experiment [6], 9.92 µM (active); in [1], 12.6 µM (active); in [3], 2.48 µM (active); in [4] it was 0.555 µM (active). For the same molecule, the AC50 in [10] was 18.3 µM (active). Besides, the outcome in [5], in experiment [7] and in [2] was inactive.

Regarding `CC=Cc1ccc(OCC)c(O)c1`, the result in experiment [1], in [2], in experiment [3] and in experiment [4] was inactive.

Take `CC(C)(N=C=O)c1cccc(C(C)(C)N=C=O)c1`: the outcome in experiment [1], in [2], in [3] and in [4] was inactive.

Consider `C=C(C)[C@H]1CC=C(C)C(=O)C1`, for which the result in experiment [1], in [2], in experiment [3] and in [4] was inactive.

Take `COCCc1ccc(OCC(O)CNC(C)C)cc1` (stereo unspecified): the call in [5] and in [6] was inactive.

As for `C[C@@H]1CCN(C(=O)[C@H](CCCN=C(N)N)NS(=O)(=O)c2cccc3c2NC[C@H](C)C3)[C@@H](C(=O)O)C1`, the outcome in experiment [1], in [2], in experiment [3] and in [4] was inactive.

For the molecule `O=C1OC2(c3ccccc31)c1ccc(O)c(Br)c1Oc1c2ccc(O)c1Br`, the outcome in experiment [1], in [2], in experiment [3] and in experiment [4] was inactive.

Consider `c1ccc(CCc2ccccc2)cc1`, for which the result in experiment [1], in experiment [2] and in experiment [3] was inactive. The AC50 in experiment [4] is 31 µM (active).

For the molecule `CC1(C)C2=CCCC(C)(C)[C@]23CC[C@H]1C3`, the result in [1], in experiment [2] and in experiment [3] was inactive. The AC50 in [4] is 31.9 µM (active).

As to `CCCCCCCCCCCCCCCC(=O)OC/C=C(C)/C=C/C=C(C)/C=C/C1=C(C)CCCC1(C)C`, the result in experiment [1], in experiment [3] and in experiment [4] was inactive. For the same molecule, the AC50 in experiment [2] was 31.2 µM (active).

Turning to `c1ccc2cc(Nc3ccc(Nc4ccc5ccccc5c4)cc3)ccc2c1`, the outcome in experiment [1], in [3] and in experiment [4] was inactive. In addition, in experiment [2], the AC50 was 1.12 µM (active).

For `CC(=O)C1(C)CC2=C(CCCC2(C)C)CC1C` (stereo unspecified), the AC50 was 34.7 µM (active) in [1], 28.5 µM (active) in [2], 26 µM (active) in [3] and 12.1 µM (active) in [4].

As for `COCCOCCOCCO`, the call in [5], in experiment [6] and in [7] was inactive.

Take `CC(=O)c1c(C)c([N+](=O)[O-])c(C(C)(C)C)c([N+](=O)[O-])c1C`: the result in experiment [1], in experiment [2], in [3] and in experiment [4] was inactive.

Consider `CC(=O)Nc1ccc(C(=O)CCl)cc1`, for which the AC50 in experiment [1] was 5.39 µM (active); in experiment [2] it was 3.46 µM (active); in experiment [3], 2.25 µM (active); in experiment [4] it was 23.9 µM (active).

As for `CN(C)C(=S)SC(=S)N(C)C`, the AC50 in experiment [1] is 0.436 µM (active); in experiment [2], 0.6 µM (active); in [3], 0.367 µM (active); in experiment [4] it was 35.5 µM (active).

For `CSCCC=O`, the result in experiment [1], in experiment [2], in [3] and in [4] was inactive.

Take `IC(I)I`: the result in experiment [1], in [2], in experiment [3] and in experiment [4] was inactive.

For the molecule `C1=CC2C3C=CC(C3)C2C1` (stereo unspecified), the outcome in [1], in [2], in experiment [3] and in [4] was inactive.

Turning to `CN(C)C(=O)Nc1ccc(Oc2ccc(Cl)cc2)cc1`, the result in [1], in experiment [2], in experiment [3] and in experiment [4] was inactive.

On to `CCN(CC)C(=O)N(CC)CC`, for which the result in [1], in [2], in experiment [3] and in [4] was inactive.

With `C=C(C)C(=O)OCCOCCOCCOC(=O)C(=C)C`, the outcome in [1], in experiment [2], in experiment [3] and in experiment [4] was inactive.

With `CS(=O)(=O)c1ccc(C2=C(c3ccccc3)C(=O)OC2)cc1`, the outcome in experiment [1], in experiment [2], in experiment [3] and in experiment [4] was inactive.

On to `CCCCCC(C=O)=Cc1ccccc1`, for which the outcome in experiment [1], in experiment [2] and in [3] was inactive. Besides, the AC50 in [4] was 34.2 µM (active).

As to `CC(C=O)Cc1ccc(C(C)(C)C)cc1` (stereo unspecified), the outcome in [1], in experiment [2], in [3] and in experiment [4] was inactive.

In the case of `C=C(C)C(=O)OCC(CC)(COC(=O)C(=C)C)COC(=O)C(=C)C`, the AC50 in experiment [1] is 25.5 µM (active); in experiment [2] it was 19.7 µM (active); in experiment [4], 11.2 µM (active). In addition, the outcome in [3] was inactive.

Turning to `COc1ccc(OC)c(N=Nc2c(O)ccc3ccccc23)c1`, the result in experiment [1], in experiment [2] and in experiment [3] was inactive. Moreover, in experiment [4], the AC50 was 9.05 µM (active).

For `Cc1cc(CCC(=O)OCCOCCOCCOC(=O)CCc2cc(C)c(O)c(C(C)(C)C)c2)cc(C(C)(C)C)c1O`, the result in experiment [1], in experiment [2], in experiment [3] and in experiment [4] was inactive.

As for `COc1ccc(CCN2CCC(Nc3nc4ccccc4n3Cc3ccc(F)cc3)CC2)cc1`, the AC50 in [1] is 5.84 µM (active); in [2], 3.52 µM (active); in [3], 3.17 µM (active); in experiment [4], 5 µM (active).

Take `CN(c1nccc(=O)[nH]1)C1CCN(c2nc3ccccc3n2Cc2ccc(F)cc2)CC1`: the result in [1], in experiment [2] and in experiment [3] was inactive. Besides, the AC50 in experiment [4] was 3.1 µM (active).

With `CCCCN(CCCC)C(=O)N(CCCC)CCCC`, the AC50 in [1] is 31.4 µM (active); in experiment [2], 29 µM (active); in experiment [3] it was 14.5 µM (active); in [4], 10.5 µM (active).

For `O=C1OC[C@H](Cc2cccc(O)c2)[C@H]1Cc1cccc(O)c1`, the result in experiment [1], in experiment [2], in [3] and in experiment [4] was inactive.

For the molecule `O=C1c2ccccc2C(=O)c2c(O)ccc(O)c21`, the AC50 in [1] is 11.8 µM (active); in experiment [2], 0.0172 µM (active). Moreover, the result in [3] and in experiment [4] was inactive.

Take `C=C(C)C(=O)OCCOCCOCCOCCOC(=O)C(=C)C`: the outcome in [1], in experiment [2], in [3] and in experiment [4] was inactive.

Consider `CCC(C)c1cc([N+](=O)[O-])cc([N+](=O)[O-])c1OC(=O)OC(C)C` (stereo unspecified), for which the AC50 in experiment [1] was 26.7 µM (active); in [2], 30.4 µM (active); in [3] it was 30.7 µM (active); in experiment [4], 8.46 µM (active).

For `CCCCOC(=O)CCCCCCCC(=O)OCCCC`, the result in [1], in experiment [2], in experiment [3] and in [4] was inactive.

Turning to `Clc1cc(Cl)c(-c2c(Cl)c(Cl)cc(Cl)c2Cl)cc1Cl`, the outcome in experiment [1], in experiment [2] and in experiment [3] was inactive. Also, the AC50 in experiment [4] is 2.76 µM (active).
